Results on 16 compounds are retold here after PubChem BioAssay (NCI).

The structures appear in SMILES notation. About 83,000 compounds went through this panel and 20% of them were active in at least one assay; those are over-represented in the sample as a whole.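 The test compound was applied at a single concentration to cells in 96-well plates for 48 hours, and percent growth was recorded.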 Unmarked numbers belong to inactive results. Active and inactive are the calls of the source. The calls were made as follows: active = growth percent below 10; inactive = the rest.

Some test systems named below: T-47D breast; BT-549 breast; MDA-MB-435 melanoma; SW-620 colon; MCF7 breast; HCT-116 colon; HCC-2998 colon; KM12 colon.
Common to all, as to test: NCI-60 one-dose screen, 48 h (100 = growth as untreated, 0 = no growth, -100 = all killed)
Settings in all cases: 10 µM

As for `CCCCC(=O)N(c1ccc(Nc2c3ccccc3nc3cc([N+](=O)[O-])ccc23)cc1)S(C)(=O)=O`, the growth in the assay on T-47D breast was 15.1%; in the assay on BT-549 breast, 86.3%; in the assay with MDA-MB-435 melanoma it was 96.8%; with SW-620 colon, 71.5%; in the assay with MCF7 breast it was 17.2%; in the assay with HCT-116 colon, 63.4%. For the same compound, the growth with HCC-2998 colon is 86.1%; with KM12 colon it was 38.4%.

With `N#Cc1c(-c2ccccc2)nc(SCC(=O)N2CCOCC2)[nH]c1=O`, the growth with T-47D breast was 93.4%; in the assay with BT-549 breast it was 88.2%; in the assay on MDA-MB-435 melanoma, 112%; in the assay on SW-620 colon, 106%; in the assay with MCF7 breast, 89.7%; with HCT-116 colon it was 99.9%. The growth is 109% in the assay on HCC-2998 colon and 114% in the assay on KM12 colon.

On to `CCNC(=S)NN`, for which the growth in the assay with T-47D breast was 47.2%; in the assay on BT-549 breast, 117%; with MDA-MB-435 melanoma, 93.7%; in the assay with SW-620 colon, 83.2%; in the assay on MCF7 breast, 5.44% (active); in the assay on HCT-116 colon, 10.4%. In addition, the growth in the assay with HCC-2998 colon was 94.7%; with KM12 colon, 109%.

Take `Cc1nnc2c3nnc(-c4ccc(Cl)cc4)n3c3ccccc3n12`: the growth in the assay on T-47D breast was 105%; with BT-549 breast it was 91.5%; with MDA-MB-435 melanoma, 94.9%; with SW-620 colon, 106%; in the assay on MCF7 breast, 101%; in the assay with HCT-116 colon, 101%. Also, the figures for the growth in the assay with HCC-2998 colon and with KM12 colon were 102% and 103%, respectively.

Turning to `CCc1c(C)[nH]c(=O)c(C(N)=O)c1C#N`, the growth was 94.1% in the assay on T-47D breast; 97.4% in the assay with BT-549 breast; 101% in the assay with MDA-MB-435 melanoma; 97.7% in the assay on SW-620 colon; 97% in the assay on MCF7 breast; 95.7% in the assay on HCT-116 colon. Further, the growth with HCC-2998 colon is 87.7%; in the assay on KM12 colon, 106%.

For `Cc1ccc2nc3[nH]c(=O)[nH]c(=O)c3c(N)c2c1`, the growth is 85.1% with T-47D breast; 99.8% in the assay on BT-549 breast; 91.5% with MDA-MB-435 melanoma; 97.8% in the assay with SW-620 colon; 89.3% in the assay on MCF7 breast; 80.6% in the assay with HCT-116 colon. The growth is 95.9% in the assay with HCC-2998 colon and 91% in the assay with KM12 colon.

`COc1ccc(-c2nnc(SCC(=O)c3ccccc3)o2)cc1`: the growth in the assay on T-47D breast is 86.3%; with BT-549 breast, 74.9%; in the assay on MDA-MB-435 melanoma it was 101%; in the assay on SW-620 colon, 102%; with MCF7 breast it was 104%; in the assay on HCT-116 colon, 78.9%. In addition, the growth in the assay with HCC-2998 colon is 86.1%; with KM12 colon, 98.3%.

As to `O=C1/C(=C/c2ccc([N+](=O)[O-])s2)Oc2ccc(Cl)cc21`, the growth was -34.9% (active) with T-47D breast; -67.1% (active) in the assay on BT-549 breast; -60.4% (active) with MDA-MB-435 melanoma; -64.4% (active) with SW-620 colon; -26.7% (active) in the assay on MCF7 breast; -52.7% (active) with HCT-116 colon. Further, the growth with HCC-2998 colon is -74.8% (active); in the assay on KM12 colon, -53.3% (active).

In the case of `CNC(=S)Sc1ccc([N+](=O)[O-])cc1[N+](=O)[O-]`, the growth with T-47D breast is 32.2%; in the assay with BT-549 breast, 20.5%; in the assay on MDA-MB-435 melanoma it was 29.5%; with SW-620 colon, 36.8%; with MCF7 breast, 31.5%; in the assay with HCT-116 colon, 27.7%. Further, the growth was 75.1% with HCC-2998 colon and 13.4% in the assay with KM12 colon.

As for `CCCCc1ccc(NC(=O)N(CCCl)N=O)cc1`, the growth in the assay on T-47D breast is 112%; in the assay on BT-549 breast, 85.4%; in the assay on MDA-MB-435 melanoma, 92%; in the assay with SW-620 colon, 93%; in the assay on MCF7 breast, 92.7%; with HCT-116 colon, 97.1%. The growth in the assay with HCC-2998 colon was 117%; in the assay with KM12 colon, 94.3%.

As for `Nc1ccc(C2=CC(c3ccc(Cl)cc3)N3C=CSC3=N2)cc1` (stereo not drawn), the growth in the assay with T-47D breast was -11% (active); with BT-549 breast, -50.7% (active); in the assay with MDA-MB-435 melanoma it was -65.7% (active); with SW-620 colon it was -60.5% (active); in the assay on MCF7 breast, -32.1% (active); in the assay with HCT-116 colon, -89.3% (active). The growth is -95.7% (active) with HCC-2998 colon and -41.4% (active) with KM12 colon.

As for `COc1cc(-c2n/c(=C\c3c(O)[nH]c4ccccc34)cc3c2=Nc2ccccc2-3)cc(OC)c1OC`, the growth in the assay with T-47D breast was 51.7%; in the assay on BT-549 breast, 6.59% (active); in the assay with MDA-MB-435 melanoma it was -7.06% (active); in the assay with SW-620 colon, 33.4%; in the assay with MCF7 breast, 3.28% (active); with HCT-116 colon it was 3.38% (active). Further, the growth is -20.4% (active) in the assay on HCC-2998 colon and 5.99% (active) in the assay with KM12 colon.

Take `CCCCCCCCCCSC(=N)N` (tested in a mixture with another compound): the growth was 28% with T-47D breast; 75% in the assay on BT-549 breast; 79.6% in the assay with MDA-MB-435 melanoma; 38.6% in the assay on SW-620 colon; 36.6% in the assay with MCF7 breast; 55.6% in the assay with HCT-116 colon. In addition, the growth with HCC-2998 colon was -57.9% (active); in the assay on KM12 colon, 45.3%.

As to `CCCN(CCC)CCCNC(=O)c1cc2c(-c3ccc(OC)c(OC)c3)nn(C)c2s1`, the growth is 24.5% in the assay with T-47D breast; 13.7% with BT-549 breast; -24.5% (active) with MDA-MB-435 melanoma; 10.8% in the assay with SW-620 colon; 11.2% in the assay with MCF7 breast; 13.7% with HCT-116 colon. Moreover, the growth with HCC-2998 colon was 67.2%; in the assay on KM12 colon it was 6.62% (active).

As to `COc1ccc(-c2nc3sc(-c4ccccc4)c(-c4ccccc4)n3c2/C=C/c2ccc(F)cc2)cc1`, the growth in the assay with T-47D breast was 77.6%; in the assay on BT-549 breast, 112%; with MDA-MB-435 melanoma it was 97.1%; in the assay with SW-620 colon, 95.5%; in the assay on MCF7 breast, 73.8%; in the assay with HCT-116 colon, 77.3%. Also, the growth in the assay with HCC-2998 colon was 92.8%; in the assay with KM12 colon it was 90.7%.

Turning to `O=C1CC[C@@H](C(=O)N[C@H]2CSSC[C@@H](C(=O)NCCc3ccccc3)NC(=O)[C@H](Cc3ccccc3)NC(=O)[C@@H]3CCCN3C(=O)[C@@H]3CCCN3C2=O)N1`, the growth is 25.3% in the assay on T-47D breast; 106% with BT-549 breast; 109% with MDA-MB-435 melanoma; 102% in the assay on SW-620 colon; 95.8% in the assay with MCF7 breast; 95.8% in the assay on HCT-116 colon. In addition, the growth in the assay on HCC-2998 colon is 94.3%; with KM12 colon, 105%.
